Measurements from PubChem BioAssay (Tox21).
Several values for one entry are separate records, joined by “and”; a condition that tells them apart may be missing. Equal values may be shown once. Inconclusive results are not listed. Where a call stands in place of a potency, no number is given. More than one record can exist for a structure, and the calls need not agree. Activity calls are given as the source filed them. Calls follow the shape of the dose curve; as a rule, active = well fitted curve in the direction sought with a large enough effect in the repeat runs; inconclusive = weak or mixed curves; inactive = no such curve, though single readings can be large; an effect the other way counts as inactive or inconclusive.

How the values were obtained:
[1] = Human pregnane X receptor (PXR) small molecule agonists, qHTS cell viability counter screen (AID 1346977); also: nearly all actives have a fitted effect of over 50% in size
Method in brief: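 PXR-Luc HepG2, 2,000 cells/well, 5% charcoal-stripped FBS; 5hr settle; cpd 24hr, 37C/5% CO2; CellTiter-Fluor at 23hr, read 1hr later (fluorescence).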

[2] = Caspase-3/7 induction in HepG2 cells by small molecules, qHTS assay (AID 1346978); also: nearly all actives have a fitted effect of over 15% in size; also: potency is read from the fitted curve at half-maximal effect
Method in brief: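 Caspase-3/7 induction was measured by Caspase-Glo 3/7 luminescence (30 min, room temperature) after a 17 hr compound exposure of wild-type HepG2 cells seeded at 2,000 per well and pre-incubated 5 hr.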

[3] = Caspase-3/7 induction in CHO-K1 cells by small molecules, qHTS assay (AID 1346980); also: nearly all actives have a fitted effect of over 15% in size
Method in brief: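 Luminescent Caspase-Glo 3/7 read (30min, room temperature) quantified apoptosis induction. Cells were wild-type CHO-K1, treated with compound for 17hr at 37 C and 5% CO2.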

[4] = Caspase-3/7 induction in HepG2 cells by small molecules, qHTS cell viability counter screen (AID 1346981); also: series mostly up to about 92 µM; nearly all actives have a fitted effect of over 30% in size
Method in brief: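 Cell viability is measured as a cytotoxicity counter screen alongside the Caspase-Glo 3/7 readout in identical wells. Wild-type HepG2 cells are treated with test compounds for 16 hr at 37 C before CellTiter-Fluor addition and a 1-hr incubation.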

[5] = target: Cytochrome P450 2D6 (Homo sapiens) (UniProt P10635); assay: Cytochrome P450 Family 2 Subfamily D Member 6 (CYP2D6) small molecule antagonists: luciferase reporter qHTS assay (AID 1671196); also: nearly all actives have a fitted effect of over 50% in size; also: potency is read from the fitted curve at half-maximal effect
Chain of Cytochrome P450 2D6 (Homo sapiens) (P10635 whole entry, looked up): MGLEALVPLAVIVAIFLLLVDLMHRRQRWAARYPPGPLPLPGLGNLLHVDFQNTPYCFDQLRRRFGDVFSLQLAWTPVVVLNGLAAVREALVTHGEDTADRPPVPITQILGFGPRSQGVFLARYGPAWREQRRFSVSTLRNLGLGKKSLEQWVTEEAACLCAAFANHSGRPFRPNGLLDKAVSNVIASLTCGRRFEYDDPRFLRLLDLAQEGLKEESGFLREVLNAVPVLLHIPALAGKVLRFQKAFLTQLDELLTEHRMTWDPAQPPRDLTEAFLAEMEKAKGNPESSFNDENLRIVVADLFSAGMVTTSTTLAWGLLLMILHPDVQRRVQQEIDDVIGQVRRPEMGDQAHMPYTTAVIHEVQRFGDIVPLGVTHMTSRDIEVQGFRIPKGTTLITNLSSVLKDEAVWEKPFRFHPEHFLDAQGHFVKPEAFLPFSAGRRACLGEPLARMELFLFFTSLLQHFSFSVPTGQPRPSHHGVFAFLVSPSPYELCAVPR
Method in brief: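 Enzyme and proluciferin substrate were first combined with test chemical for 10 min at room temperature. Adding NADPH regeneration solution started a 1 h reaction, stopped with luciferin detection reagent and read by luminescence 20 min later.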

[6] = Caspase-3/7 induction in CHO-K1 cells by small molecules, qHTS cell viability counter screen (AID 1346979); also: nearly all actives have a fitted effect of over 35% in size; also: potency is read from the fitted curve at half-maximal effect
Method in brief: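 Cells (CHO-K1, wild type) are plated at 1,500 per well and incubated 5hr. Test compounds in DMSO are then pinned in, followed by 16hr at 37C and 5% CO2. Viability is read by CellTiter-Fluor fluorescence after 1hr.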

[7] = target: Nuclear receptor subfamily 1 group I member 2 (Rattus norvegicus) (UniProt Q9R1A7); assay: Rat pregnane X receptor (rPXR) activation by small molecules, qHTS assay (AID 1346983); conditions: rPXR luciferase reporter cells, One-Glo luminescence, 24 h; stronger effect = higher value; also: nearly all actives have a fitted effect of over 20% in size
Chain of Nuclear receptor subfamily 1 group I member 2 (Rattus norvegicus) (Q9R1A7 whole entry, looked up): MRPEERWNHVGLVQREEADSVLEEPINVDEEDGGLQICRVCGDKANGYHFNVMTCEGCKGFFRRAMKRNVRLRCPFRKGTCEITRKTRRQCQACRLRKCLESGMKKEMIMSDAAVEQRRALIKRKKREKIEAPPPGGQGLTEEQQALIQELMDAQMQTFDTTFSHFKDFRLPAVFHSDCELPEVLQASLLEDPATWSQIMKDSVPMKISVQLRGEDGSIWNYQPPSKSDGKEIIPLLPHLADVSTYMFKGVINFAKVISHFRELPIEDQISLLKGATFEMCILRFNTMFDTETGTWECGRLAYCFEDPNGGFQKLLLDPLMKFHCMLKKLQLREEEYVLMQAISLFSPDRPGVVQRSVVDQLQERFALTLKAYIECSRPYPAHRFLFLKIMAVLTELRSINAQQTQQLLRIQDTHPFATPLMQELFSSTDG
Method in brief: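 Luminescent readout (One-Glo luciferase, 30 min room temperature) followed 24 hr compound treatment at 37 C of rPXR cells plated 2,000 per well and preincubated 5hr; qHTS format with compounds delivered in DMSO.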

[8] = target: Nuclear receptor subfamily 1 group I member 2 (Homo sapiens) (UniProt O75469); assay: CYP3A4 induction through human pregnane X receptor (PXR) by small molecules, qHTS assay (AID 1346984); also: nearly all actives have a fitted effect of over 40% in size
Chain of Nuclear receptor subfamily 1 group I member 2 (Homo sapiens) (O75469 whole entry, looked up): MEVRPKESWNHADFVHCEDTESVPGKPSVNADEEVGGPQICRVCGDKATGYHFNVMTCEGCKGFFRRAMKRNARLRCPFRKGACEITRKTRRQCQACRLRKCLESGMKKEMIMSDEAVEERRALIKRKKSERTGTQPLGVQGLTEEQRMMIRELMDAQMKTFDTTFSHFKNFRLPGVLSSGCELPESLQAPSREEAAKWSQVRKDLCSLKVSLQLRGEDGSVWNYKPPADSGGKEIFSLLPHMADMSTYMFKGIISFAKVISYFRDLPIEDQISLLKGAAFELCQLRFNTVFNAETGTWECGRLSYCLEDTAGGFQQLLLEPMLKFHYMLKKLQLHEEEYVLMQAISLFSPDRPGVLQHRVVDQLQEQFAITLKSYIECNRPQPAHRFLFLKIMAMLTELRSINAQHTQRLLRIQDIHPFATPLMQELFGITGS
Method in brief: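 Quantitative HTS in DPX-2 cells, i.e. HepG2 transfected with PXR response element and CYP3A4-promoter luciferase. Compounds in DMSO incubated 24hr at 37C; then P450-Glo CYP3A4 substrate, 3uM final, 3hr; One-Glo luminescence.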

[9] = target: Nuclear receptor subfamily 1 group I member 2 (Homo sapiens) (UniProt O75469); assay: Human pregnane X receptor (PXR) activation by small molecules, qHTS assay (AID 1346985); also: nearly all actives have a fitted effect of over 40% in size
Method in brief: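 DPX-2 cells (HepG2 co-transfected with a PXR response element and a CYP3A4-promoter luciferase construct) were seeded at 2,000 per well, rested 5 hr at 37C, then exposed to DMSO-dissolved compounds for 24 hr. Activation was read as luciferase luminescence.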

[10] = target: Nuclear receptor subfamily 1 group I member 2 (Homo sapiens) (UniProt O75469); assay: Human pregnane X receptor (PXR) small molecule agonists, qHTS assay (AID 1346982); also: nearly all actives have a fitted effect of over 35% in size; also: potency is read from the fitted curve at half-maximal effect
Method in brief: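 Cells: HepG2 stably carrying PXR-Luc. Medium held 5% charcoal-stripped FBS. Compounds in DMSO added after 5 hr plating, incubated 24 hr, then luminescence quantified with ONE-Glo.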

| SMILES | Potency [1] | Potency [2] | outcome [3] | Potency [4] | Potency [5] | Potency [6] | max activation [7] | Potency [8] | outcome [9] | Potency [10] |
| --- | --- | --- | --- | --- | --- | --- | --- | --- | --- | --- |
| CN(C)c1ccc(Cc2ccc(N(C)C)cc2)cc1 | inactive | inactive | inactive | inactive | 40.1 µM (active) | – | – | – | – | – |
| CC(=O)OCc1ccco1 | inactive | 60.8 µM (active) and inactive | inactive | inactive | inactive | 15.3 µM (active) and inactive | – | – | – | – |
| CCOCCOCCOCCO | inactive | inactive | inactive | inactive | inactive | inactive | – | – | – | – |
| O=C(O)Cn1c(=O)n(Cc2ccc(Br)cc2F)c(=O)c2ccc(Cl)cc21 | inactive | inactive | inactive | – | inactive | – | – | – | – | – |
| Nc1nc(N)nc(-c2ccccc2)n1 | inactive | inactive | inactive | inactive | inactive | inactive | – | – | – | – |
| c1ccc2c(c1)Cc1ccccc1-2 | inactive | inactive | inactive | inactive | inactive | inactive | – | – | – | – |
| Nc1ccc(Cl)c(N)c1 | inactive | inactive | inactive | inactive | inactive | inactive | – | – | – | – |
| CCCCCCO | inactive | inactive | inactive | inactive | inactive | inactive | – | – | – | – |
| CNC(=O)Oc1ccc2c(c1)[C@]1(C)CCN(C)[C@@H]1N2C | inactive | inactive | inactive | inactive | 564 nM (active) and 977 nM (active) | inactive | -1.54% (inactive) | inactive | inactive | – |
| C[C@]12CCC(=O)C=C1CC[C@@H]1[C@@H]2[C@@H](O)C[C@@]2(C)[C@H]1CC[C@]2(O)C(=O)CO | inactive | inactive | inactive | inactive | inactive | inactive | 9.15% (inactive) | – | – | – |
| CC(=O)OC1CC(C)OC(C)O1 (stereo unspecified) | inactive | inactive | inactive | inactive | inactive | inactive | – | – | – | inactive |
| CC(C)c1cccc(C(C)C)c1 | inactive | inactive | inactive | inactive | inactive | inactive | – | – | – | – |
| CCCCCCCCCCCCCCCCO | inactive | inactive | inactive | inactive | inactive | inactive | -1.74% (inactive) | inactive | inactive | – |
| CC(C)CCCCCCCOC(=O)CCCCC(=O)OCCCCCCCC(C)C | inactive | inactive | inactive | inactive | inactive | inactive | – | – | – | – |
| COc1cc(OC)c(C(=O)CCCN2CCCC2)c(OC)c1 | inactive | inactive | inactive | inactive | – | inactive | -3.14% (inactive) | – | – | – |
| CCCCCCCCCCCC(=O)OC | inactive | inactive | inactive | inactive | inactive | inactive | – | – | – | – |
| O=c1[nH]cnc2[nH]ncc12 | inactive | inactive | inactive | inactive | inactive | inactive | – | – | – | – |
| CN/C(=C\[N+](=O)[O-])NCCSCc1csc(CN(C)C)n1 | inactive | inactive | inactive | inactive | 35.6 µM (active) and inactive | inactive | -2.39% (inactive) | inactive | inactive | – |
| CC(=O)c1ccc(O)cc1 | inactive | inactive | inactive | inactive | inactive | inactive | – | – | – | – |
| CC(C)OP(=O)(CP(=O)(OC(C)C)OC(C)C)OC(C)C | inactive | inactive | inactive | inactive | inactive | inactive | – | – | – | – |
| O=C(O)c1ccccc1C(=O)O | inactive | – | inactive | inactive | inactive | inactive | – | – | – | inactive |
| O=C1c2ccccc2CCc2ccccc21 | inactive | – | inactive | inactive | inactive | inactive | – | – | – | 55.6 µM (active) and inactive |
| CCOC(=O)c1ccc(N)cc1 | inactive | – | inactive | inactive | inactive | inactive | -0.927% (inactive) | inactive | inactive | inactive |
| O=C(O)c1cc2ccccc2cc1O | inactive | – | inactive | inactive | inactive | inactive | – | – | – | – |
| Cc1ccc([N+](=O)[O-])cc1S(=O)(=O)O | inactive | – | inactive | inactive | 39.2 µM (active) | inactive | – | – | – | inactive |
| NC(=S)NNC(N)=S | inactive | – | inactive | – | inactive | inactive | – | – | – | – |
| CCO[Si](CCCN)(OCC)OCC | inactive | – | inactive | inactive | inactive | inactive | – | – | – | – |
| Cc1ccc2ncccc2c1 | inactive | – | inactive | inactive | inactive | inactive | – | – | – | inactive |
| Clc1ccccn1 | inactive | – | inactive | inactive | inactive | inactive | – | – | – | inactive |
